This test concerns PPARgamma LBD (GAL4 fusion). Nature of the test: luciferase reporter transactivation, fold of solvent control; higher = stronger receptor activation. The following applies: HEK293T, exposure time: 24 h. On the procedure:
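HEK293T cells were transiently transfected with a GAL4-DBD fused to the ligand-binding domain of a human nuclear receptor (PPARα, PPARγ, PPARδ, FXR, LXRα, PXR, RARα or CAR), the GAL4-(UAS)5-TK firefly luciferase reporter and a Renilla luciferase normalisation plasmid. Cells were exposed to compound for 24 h in 0.5% DMSO. Firefly/Renilla luciferase was expressed as fold of the solvent control (=1). Values are the mean of 2-3 biological replicates; receptor agonists were used as positive controls.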
(Reporter assays use an easily measured gene product as a stand-in for the process of interest.)

As to `O=C(O)C(F)(F)C(F)(F)F` [perfluoropropanoic acid], the luciferase reporter transactivation was found to be 1.14 (concentration: 1 µM); 1.11 (concentration: 5 µM); 1.23 (concentration: 10 µM); 1.18 (concentration: 25 µM); 1.29 (concentration: 50 µM); 1.32 (concentration: 100 µM). Moreover, the luciferase reporter transactivation is, setting by setting: (concentration: 250 µM) 1.27; (concentration: 500 µM) 1.33.
With `NS(=O)(=O)C(F)(F)C(F)(F)C(F)(F)C(F)(F)C(F)(F)C(F)(F)C(F)(F)C(F)(F)F` [perfluorooctane sulfonamide], the luciferase reporter transactivation was found to be 0.722 (concentration: 1 µM); 1.1 (concentration: 2.5 µM); 1.08 (concentration: 5 µM); 1.01 (concentration: 10 µM); 1.18 (concentration: 100 µM).

Source of the values: the supplement of paper PMC11402862.
